Compound activity (PubChem BioAssay)
In the library only some 2.2% were active in any assay of this set; here they are far more common.
GASC-1 inh = inhibitors of human GASC-1 (JMJD2C) demethylase | Q9H3R0 | GST-JMJD2C(1-420) H3K9me3 demethylation, DELFIA europium | inhibition, % at 2.35 µM | 330,000 compounds, 0.069% hits;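 active = more than half of a compound's replicate wells show inhibition beyond 50%, single wells judged on their own value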;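 note: signal counts dimethyl H3K9 product captured on neutravidin plate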
VLA-4 inh = inhibition in a human VLA-4 binding assay. inhibition, % (about 7 µM as worked out from the volumes in the protocol). P13612. VLA-4 expressing cells, ligand binding flow cytometry. 330,000 compounds, 0.2% hits; in the data active = inhibition above about 50%
Granule exo inh = blocks lytic granule exocytosis; TALL-104 LAMP-1 surface exposure, flow cytometry; cells stimulated with thapsigargin and PMA; inhibition, % at 10 µM; 360,000 compounds, 0.66% hits; AID 651702;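 active = inhibition above about 55%, limit read from the data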
V-ATPase pH = yeast V-ATPase proton transport regulation by pHLuorin | AID 504577 | response, % at 10 µM | S. cerevisiae, pHLuorin cytosolic pH fluorescence | 350,000 compounds, 0.37% hits; in the data active = response mostly above about 7.3%, no sharp cut-off; inactive = mostly below about 5.4%; note: actives read high
MEX-5 binding = C. elegans MEX-5 TCR-2 RNA binding activity | MEX-5/FITC-TCR2 RNA binding, fluorescence polarization; stronger effect = lower value | Q9XUB2 | 300,000 compounds, 0.38% hits | activity score (negative = inhibition of binding), % at 10 µM;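 active = inhibition past about -25% in most replicates, and total fluorescence under double the plate's negative control median, limit read from the data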
m5-HT2A agonist = mouse HTR2A agonism via beta-arrestin recruitment; CHO-K1 mHTR2A beta-arrestin complementation, luminescence; percent of 30 µM serotonin response; activation, % at 7.6 µM; 360,000 compounds, 0.66% hits; AID 624169;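 active = activation above a run cutoff, the mean activation of all tested compounds plus 3 SD, cut at about 14% in these data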
VLA-4 mod pick = confirmation of allosteric modulators of human VLA-4 integrin; inhibition, % at 6.7 µM; shares compounds with VLA-4 inh; U937 cells, HUTS-21 LIBS mAb binding, flow cytometry; LDV ligand present at threefold Kd; 1,300 compounds, 2% hits; in the data active = inhibition above about 40%
Of the large screens only hits and unclear results are named; the others gave an inactive call (follow-up assays come after a bar, where shown).

COc1ccc(-c2nnc(SCc3ccccc3F)o2)cc1OC	VLA-4 inh 95 | VLA-4 mod pick inactive
Cc1ccc(C(=O)NC(=S)Nc2ccccc2N2CCOCC2)cc1C	none
COc1ccccc1NCCC(=O)O	none
O=C(/C=C/c1c(F)cccc1Cl)N1CCc2ccccc2C1	none
CCc1noc(C)c1C(=O)Nc1nc(-c2ccc(NC(C)=O)cc2)cs1	none
CSCC[C@H](N)C(=O)N1CCC(C(=O)N[C@H](C)C(=O)NC(C)c2ccccc2)CC1 (some centres undefined)	none
COc1ccc(-c2nnc3ccc(SCC(=O)N4CCCCC4)nn23)cc1OC	none | VLA-4 mod pick inactive
CCOC(=O)CNC(=O)c1ccc2[nH]c3ccccc3c2c1	none | VLA-4 mod pick inactive
CC(=O)c1ccc(-c2ccc(C(=O)NC3CC(C)(C)NC(C)(C)C3)o2)cc1	none
CS(=O)c1nc(-c2ccc(Br)cc2)cc(-c2ccccc2)c1C#N (centres undefined)	VLA-4 inh 58.6 | VLA-4 mod pick 40.8
COC(=O)C1=C(NC(=O)COc2ccc3ccccc3c2)CCS1	none | VLA-4 mod pick inactive
Cc1c(Cl)cnc(NC(=O)COC(=O)CNC(=O)c2ccccc2)c1Cl	none (no result: MEX-5 binding)
CCN(CC)c1ccc(C2CC(=O)Nc3cc(OC)c(OC)cc32)cc1 (centres undefined)	none | VLA-4 mod pick inactive
CCN1CCN(CCCNC(=O)c2ccc(/C=C3/Oc4ccccc4N(Cc4cccc(C)c4)C3=O)cc2)CC1	none
Cc1cc(NC(=O)CSc2ccc3nnc(-c4ccc(Cl)cc4)n3n2)no1	none | VLA-4 mod pick inactive
COC(=O)c1cc(C(=O)Nc2nnc(CC(C)(C)C)s2)cc([N+](=O)[O-])c1	VLA-4 inh 51 | VLA-4 mod pick inactive
O=C(Cc1ccc(F)cc1)Nc1cc(S(=O)(=O)N2CCOCC2)ccc1N1CCCCC1	none (no result: GASC-1 inh, VLA-4 inh, MEX-5 binding)
Cc1nn(Cc2c(Cl)cccc2Cl)c(Cl)c1/C=C/C(=O)OCC(=O)NCC(F)(F)F	none
O=C(O)c1ccc2c(c1)N(Cc1cccc(F)c1)C(=O)CS2	VLA-4 inh 50.4 | VLA-4 mod pick inactive
CCOC(=O)COc1ccccc1/C=C\[N+](=O)[O-]	VLA-4 inh 50 | VLA-4 mod pick 43
O=C(CSc1ncn[nH]1)NNC(=O)c1ccccc1	none
CC1(C(=O)NS(=O)(=O)C2CC2)CCN(C(=O)c2c(F)cccc2F)C1 (centres undefined)	none (no result: GASC-1 inh, VLA-4 inh, V-ATPase pH, MEX-5 binding)
S=C(NCCc1ccccc1)Nc1ccccc1Cl	none
Oc1ccc(-c2csc(Nc3ncccn3)n2)cc1O	none (no result: VLA-4 inh)
CC1(C(=O)NS(=O)(=O)C2CC2)CCN(C(=O)c2ccc(F)cc2Cl)C1 (centres undefined)	none (no result: GASC-1 inh, VLA-4 inh, V-ATPase pH, MEX-5 binding)
O=C(O)CCc1nc(-c2ccccc2)c(-c2ccccc2)o1	VLA-4 inh 51 (no result: Granule exo inh, V-ATPase pH, m5-HT2A agonist) | VLA-4 mod pick inactive
Cc1ccccc1C(=O)OCC(=O)N(C)c1ccccc1	none
O=C(CNC(=O)c1sc2ccccc2c1Cl)NCc1cccc(C(F)(F)F)c1	VLA-4 inh 53.3 | VLA-4 mod pick inactive
CNc1nc(OCCNC(=O)Nc2ccccc2)nc(N2CCOCC2)n1	VLA-4 inh 59 | VLA-4 mod pick inactive
C[C@H]([C@H](O)c1ccccc1)N(C)C(=O)CN	VLA-4 inh 51 (no result: GASC-1 inh) | VLA-4 mod pick inactive
COc1ccc(OCC(=O)Nc2ccccc2C(=O)NC(C)C)cc1	none (no result: V-ATPase pH) | VLA-4 mod pick inactive
